Screening results as filed in PubChem BioAssay.
Compounds with a hit are over-represented: about 5.5% of the library has one in this group of screens.
RORg inh = inhibitors of mouse ROR gamma transcriptional activity; P51450; Drosophila S2 Gal4-RORgamma UAS-luciferase reporter, 20 h; Potency, µM (titrated, usually from 53.6 µM), without a hit: top-dose activity change, negative = inhibition, hits mostly inhibitors; 310,000 compounds, 5.4% hits; also: % is scaled to controls: 0 for no effect and ±100 for the full control effect; nearly all actives have a fitted effect of over 60% in size
Target sequence (P51450 whole entry, looked up, the tested form may be a part): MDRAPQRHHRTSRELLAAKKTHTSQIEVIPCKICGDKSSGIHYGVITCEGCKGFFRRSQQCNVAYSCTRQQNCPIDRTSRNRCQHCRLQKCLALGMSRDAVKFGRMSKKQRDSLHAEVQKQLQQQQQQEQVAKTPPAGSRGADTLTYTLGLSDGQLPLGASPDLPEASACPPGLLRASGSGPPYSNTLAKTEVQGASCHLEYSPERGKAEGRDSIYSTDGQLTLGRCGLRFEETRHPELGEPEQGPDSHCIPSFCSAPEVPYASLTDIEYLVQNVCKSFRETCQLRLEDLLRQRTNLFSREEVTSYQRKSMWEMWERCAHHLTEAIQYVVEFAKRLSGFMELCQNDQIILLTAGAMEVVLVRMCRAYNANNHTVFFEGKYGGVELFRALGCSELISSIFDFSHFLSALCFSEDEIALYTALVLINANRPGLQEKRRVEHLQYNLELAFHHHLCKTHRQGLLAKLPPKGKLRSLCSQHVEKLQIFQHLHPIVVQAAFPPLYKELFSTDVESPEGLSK
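Stable Schneider cell line, Gal4 DNA-binding domain fused to ROR gamma, UAS-luciferase. Cmpd 1 hr RT → CuSO4 700 uM final → 20 hr RT → luciferase reagent 10 min → luminescence.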
Chronic BCR inh = inhibitors of chronic active B-cell receptor signaling; ABC-DLBCL IkBa-CBG/CBR reporter, luminescence ratio, 4 h; Potency, µM (highest dose often 46.1 µM), inactives show at the top dose activity change, negative = inhibition, usual class: inhibitors; 340,000 compounds, 0.05% hits; AID 493014; active = well fitted inhibition curve with a large enough effect in the signal ratio, with a control signal flat, not every such curve was filed as active; inconclusive = small, poorly fitted or top-dose-only effect, or effect the other way, or a change in a side signal; the % refers to the signal ratio;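 also: plate controls were basal doxycycline-induced cells for no effect and cells given 10 µM MG132 for full effect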
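TMD8 ABC-DLBCL cells carrying doxycycline-inducible green luciferase fused to IkappaBalpha plus unfused red luciferase were exposed to compounds (up to 46 uM) for 4 hrs at 37C. Activity came from the overlap-corrected green/red luminescence ratio.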
uPA generation = inhibitors of cell surface uPA generation | cell surface uPA generation assay, qHTS | Potency, µM (doses to about 38.3 µM), without a hit: at the top dose activity change, negative = inhibition, most hits filed as inhibitors | 330,000 compounds, 0.31% hits; active = well fitted inhibition curve with a large enough effect; inconclusive = small, poorly fitted or top-dose-only effect; inactive = no such curve, though single readings can be large or run the other way; tested in mouse RAW 264.7 cells; also: % is scaled to controls: 0 for no effect and ±100 for the full control effect; nearly all actives have a fitted effect of over 55% in size
Integrin act MD = integrin-mediated muscular dystrophy alleviation activation; AID 624291; Potency, µM (doses to about 38.3 µM), for the others: at the highest dose activation, hits mostly activators; 350,000 compounds, 0.064% hits; alpha7betagal myoblasts, beta-gal FDG fluorescence, 48 h;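 also: 100% = response of the positive control SU9516; nearly all actives have a fitted effect of over 60% in size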
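alpha7betagal+/- myoblasts (passage 13, 250/well) treated 48 h at 37C with compounds at 1:260 dilution of DMSO stock. Lysed, then beta-galactosidase activity read as FDG fluorescence (ex 480/em 540) after 30 min, with pre-read for autofluorescence.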
Mito fusion act = blocks mitochondrial division or promotes mitochondrial fusion; S. cerevisiae fusion-defective mutant growth rescue, CellTiterGlo 48 h; Potency, µM (titrated, usually from 46.1 µM), for inactives: at the top dose growth rescue (activation), most hits filed as activators; 320,000 compounds, 0.23% hits; also: % of control where 0% means no effect; nearly all actives have a fitted effect of over 45% in size
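S. cerevisiae fusion-defective temperature-sensitive mutants (e.g. fzo1-1, mgm1-5) grown 48 h at 37C in YPEG (ethanol/glycerol non-fermentable) medium with 23 nl compound per well; growth rescue read as CellTiterGlo luminescence.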
Gal4-VP16 FLuc = Gal4-VP16 reporter inhibition counter-screen | 310,000 compounds, 3.5% hits | Drosophila S2 Gal4-VP16 UAS-luciferase, luminescence, 20 h | Potency, µM (doses to about 53.6 µM), inactives show top-dose activity, negative = inhibition, actives largely listed as inhibitors;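 also: Gal4-VP16 expression switched on by copper sulfate through the metallothionein promoter; % is scaled to controls: 0 for no effect and ±100 for the full control effect; nearly all actives have a fitted effect of over 50% in size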
Numbers without * were called inactive; u = inconclusive; x = no result shown. Unless noted, calls follow the shape of the dose curve; as a rule, active = well fitted curve in the direction sought with a large enough effect; inconclusive = small, poorly fitted or top-dose-only effect, or another doubt; inactive = no such curve, though single readings can be large; an effect the other way counts as inactive or inconclusive. Potency is read from the fitted curve at half-maximal effect.

SMILES	RORg inh	Chronic BCR inh	uPA generation	Integrin act MD	Mito fusion act	Gal4-VP16 FLuc
CCCCNC(=S)N/N=C/c1cc(C)ccc1C	1.78µM*	u	3.6%	9.7%	8.0%	3.16µM*
Cc1cc([N+](=O)[O-])nn1CC(=O)NNC(=S)Nc1ccc(Cl)cc1	15.8µM*	0.5%	4.3%	-9.6%	0.2%	u
COCCN(C(=O)CSc1n[nH]c(-c2ccccc2)n1)c1c(N)n(Cc2ccccc2)c(=O)[nH]c1=O	x	u	3.8%	10.5%	0.7%	x
C[C@@H]1CN([C@@H](C)CO)C(=O)c2cc(NS(=O)(=O)c3ccc(Cl)cc3)ccc2O[C@H]1CN(C)Cc1ccncc1	x	0.6%	-14.9%	-18.0%	x	x
O=C(Nc1ccc(N2CCN(C(=O)c3ccco3)CC2)cc1)c1ccco1	26.4%	u	2.4%	6.8%	-0.3%	-1.3%
COc1cccc(CN(C)C(=O)c2cc(COc3ccc4ncccc4c3)on2)c1	u	u	-7.7%	-50.5%	-2.9%	6.31µM*
CCOC(=O)C(C(=O)Nc1nc2ccccc2s1)C1CCCCC1 (stereo unspecified)	5.01µM*	17.8%	0.4%	-1.7%	11.8%	-1.0%
O=C(Nc1ncc(Cc2cccc(Cl)c2)s1)c1ccc([N+](=O)[O-])cc1	5.01µM*	-16.2%	-2.1%	-31.3%	-1.4%	2.82µM*
CC(C)(C)c1ccc(OCC(=O)NNC(=O)c2cccnc2)cc1	9.5%	15.0%	0.2%	28.8%	5.4%	2.0%
CCCc1[nH][nH]c(=O)c1C(c1ccccc1)C(C#N)C#N (stereo unspecified)	-21.8%	3.3%	1.8%	16.9%	-6.8%	8.6%
COc1cc(OC)c(NC(=S)NCc2ccccc2)cc1Cl	11.2µM*	-0.4%	-6.5%	0.3%	-2.5%	u
Cc1cc(NC(=S)NC(=O)/C=C/c2ccc(S(=O)(=O)N3CCOCC3)cc2)ccc1Br	7.08µM*	-1.6%	-4.5%	1.0%	-4.4%	-6.4%
CCn1c(N2CCN(Cc3ccc([N+](=O)[O-])cc3)CC2)nc2ccccc21	-17.1%	-4.5%	-8.9%	-0.9%	-3.3%	4.2%
Cc1ccsc1/C=N/NC(=O)CO	-17.0%	0.1%	15.2%	-1.3%	5.0%	-4.6%
Cc1nc(S/C(=C/c2ccc(-c3ccc(C(=O)O)cc3)o2)C(=O)O)n[nH]1	-13.4%	u	7.8%	28.0%	-4.2%	-6.5%
O=C(Cc1ccc(F)cc1)Nc1c(C(=O)N2CCN(c3ncccn3)CC2)oc2ccccc12	0.5%	13.4%	0.8%	9.2%	4.9%	2.5%
CN1CCN(c2ncnc3ccc(-c4cccc(C#N)c4)cc23)CC1	u	x	x	x	x	1.4%
CCc1nnc(NC(=S)Nc2ccccc2)s1	0.282µM*	u	8.8%	6.6%	-2.8%	0.891µM*
Cc1ccc(CNS(=O)(=O)c2ccc3c(c2)NC(=O)C(C)S3)cc1 (stereo unspecified)	22.5%	0.2%	-5.1%	-5.9%	6.0%	-1.0%
CCN1CCN(Cc2ccc(NC(=O)c3ccc(C)c(NC(=O)c4nccn4C)c3)cc2C(F)(F)F)CC1	u	3.1%	6.9%	-7.9%	-3.8%	u
COc1cc(OC)cc(-c2nnc(NC(=O)CCS(=O)(=O)c3ccc(F)cc3)o2)c1	x	-8.0%	-8.7%	-47.8%	10.6%	x
CNC(=O)CCc1nc(-c2ccc(C(C)(C)C)cc2)no1	0.316µM*	-12.5%	2.9%	-12.4%	5.1%	7.08µM*
CC(C)CN1CN(Cc2ccco2)CNC1=S	2.24µM*	2.7%	3.5%	-16.8%	-1.3%	u
C=CCNC(=S)NCc1ccccc1OC	11.2µM*	0.0%	3.0%	-22.6%	-7.0%	u
O=C1CCCC(O)=C1N=Nc1cccc(C(=O)O)c1	-22.0%	u	1.0%	0.1%	-7.4%	6.0%
SMILES	RORg inh	Chronic BCR inh	uPA generation	Integrin act MD	Mito fusion act	Gal4-VP16 FLuc
O=C1C=CC[C@H](/C=C/C[C@@H](O)C[C@H](O)CCc2ccccc2)O1	x	x	10µM*	-15.7%	x	x
COc1ccc(CNc2ncnc3ccc(-c4cccc(NS(C)(=O)=O)c4)cc23)c(OC)c1	u	x	x	x	x	13.0%
Cn1c2ccccc2c(=O)c2cc(C#CC3(O)CCCCC3)ccc21	11.2µM*	u	1.26µM*	12.9%	0.3%	15.8µM*
O=C(O)C(=Cc1ccccc1[N+](=O)[O-])c1ccc2c(c1)OCO2	x	x	x	-7.4%	x	x
COC(=O)Oc1ccc(/C=N/NC(=O)CSCc2ccccc2Br)cc1OC	u	u	-9.0%	-13.0%	-7.3%	12.6µM*
CC(=O)NC(=S)Nc1cc(C(F)(F)F)ccc1N1CCOCC1	12.6µM*	-3.0%	0.6%	22.8%	-7.2%	u
O=C(NC(=S)N1CCN(c2ccc([N+](=O)[O-])cc2Cl)CC1)c1ccco1	0.02µM*	1.7%	-0.9%	7.1%	u	0.0316µM*
Cc1[nH]n(-c2ccccc2)c(=O)c1C=Nc1ccc(S(=O)(=O)N=C(N)N)cc1	15.2%	18.6%	-11.3%	5.2%	-1.5%	-5.6%
CN1C(=O)C(O)(C2CCCCCC2=O)c2ccccc21 (stereo unspecified)	-0.5%	0.3%	-5.4%	8.4%	1.2%	-10.3%
CC(C)(C)c1cc(C(=O)N2CCc3ccccc3C2)ccn1	33.4%	u	7.94µM*	10.8%	-0.5%	16.5%
S=c1[nH]nc(COc2ccc(Cl)cc2)n1C1CCCCC1	1.12µM*	15.8%	7.7%	20.3%	10.3%	0.794µM*
Nc1nnnn1/N=C/C(Br)=C/c1ccccc1	3.16µM*	u	-2.5%	-56.0%	-13.6%	u
COc1cccc(C2(O)CC(C(F)(F)F)=NN2C(=O)c2ccccn2)c1 (stereo unspecified)	1.58µM*	u	-5.7%	3.5%	-1.3%	6.31µM*
COc1cccc(N2CCN(C(=O)c3ccccc3SCC(=O)NCc3ccco3)CC2)c1	x	1.0%	u	26.8%	3.1%	x
COC(=O)[C@@]1(Cc2ccc(OC)cc2)[C@H]2c3cc(C(=O)N4CCCC4)n(Cc4ccsc4Br)c3C[C@H]2CN1C(=O)c1ccccc1	7.4%	x	x	x	x	-7.5%
